Assay outcomes deposited in PubChem by National Center for Advancing Translational Sciences (NCATS).
CRE-bla Fsk: CRE-bla signaling modulation under forskolin stimulation; Potency, µM (top dose mostly 38.2 µM), for the others: top-dose activity change, negative = inhibition, actives largely listed as activators; CHO CRE-bla reporter (cAMP response element driving beta-lactamase), forskolin EC10, beta-lactamase ratio; 71,000 tested, 2.5% active; active means well fitted activation curve with a large enough effect in the signal ratio, with a control signal flat, not every such curve was filed as active; inconclusive means small, poorly fitted or top-dose-only effect, or effect the other way, or a change in a side signal; the % refers to the signal ratio; further: % of control where 0% means no effect
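Modulation of forskolin signalling: compounds in titration series added with EC10 NKH 477 to CHO cells carrying a CRE-driven beta-lactamase reporter, 3 h, 37C. CCF4 FRET ratio (460/530 nm, ex 405 nm) gives %activity and AC50.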
ERK AVP block: blocks ERK signaling stimulated by vasopressin. 72,000 tested, 0.99% active. Potency, µM (top dose mostly 57.5 µM), for inactives: at the highest dose activity, negative = inhibition, hits mostly inhibitors. HEK293-V1b, vasopressin-stimulated pERK AlphaScreen. AID 995; further: on the % scale 0 is the no-effect control and ±100 the full control effect; nearly all actives have a fitted effect of over 55% in size
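Phosphorylated ERK1/2 detected via AlphaScreen bead proximity in lysates of V1b-expressing HEK293 cells given 25 nM vasopressin for 5 min after 30 min compound exposure (37 °C). AC50 from Hill equation; basal DMSO 0%, vasopressin 100%.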
ALOX15B inhib: inhibitors of human 15-lipoxygenase 2 (ALOX15B) | O15296 | purified 15hLO-2, xylenol orange hydroperoxide absorbance | Potency, µM (titrated, usually from 57.1 µM), inactives show at the highest dose activity change, negative = inhibition, hits mostly inhibitors | 110,000 tested, 0.56% active; further: on the % scale 0 is the no-effect control and ±100 the full control effect; nearly all actives have a fitted effect of over 60% in size
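Purified human 15hLO-2 (50 nM final) preincubated with compounds 15 min at room temperature in 25 mM Hepes pH 7.5, 0.01% Triton X-100, then 45 uM arachidonic acid added for 90 min; hydroperoxide detected via ferrous/xylenol orange, 573/405 nm absorbance ratio.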
15-hLO inh: inhibitors of human 15-lipoxygenase (ALOX15); purified 15hLO-1, xylenol orange hydroperoxide absorbance; P16050; 74,000 tested, 1.4% active; Potency, µM (series often up to 57.1 µM), without a hit: at the highest dose activity change, negative = inhibition, most hits filed as inhibitors; AID 887; further: on the % scale 0 is the no-effect control and ±100 the full control effect; nearly all actives have a fitted effect of over 55% in size
Target sequence (P16050 whole entry, looked up): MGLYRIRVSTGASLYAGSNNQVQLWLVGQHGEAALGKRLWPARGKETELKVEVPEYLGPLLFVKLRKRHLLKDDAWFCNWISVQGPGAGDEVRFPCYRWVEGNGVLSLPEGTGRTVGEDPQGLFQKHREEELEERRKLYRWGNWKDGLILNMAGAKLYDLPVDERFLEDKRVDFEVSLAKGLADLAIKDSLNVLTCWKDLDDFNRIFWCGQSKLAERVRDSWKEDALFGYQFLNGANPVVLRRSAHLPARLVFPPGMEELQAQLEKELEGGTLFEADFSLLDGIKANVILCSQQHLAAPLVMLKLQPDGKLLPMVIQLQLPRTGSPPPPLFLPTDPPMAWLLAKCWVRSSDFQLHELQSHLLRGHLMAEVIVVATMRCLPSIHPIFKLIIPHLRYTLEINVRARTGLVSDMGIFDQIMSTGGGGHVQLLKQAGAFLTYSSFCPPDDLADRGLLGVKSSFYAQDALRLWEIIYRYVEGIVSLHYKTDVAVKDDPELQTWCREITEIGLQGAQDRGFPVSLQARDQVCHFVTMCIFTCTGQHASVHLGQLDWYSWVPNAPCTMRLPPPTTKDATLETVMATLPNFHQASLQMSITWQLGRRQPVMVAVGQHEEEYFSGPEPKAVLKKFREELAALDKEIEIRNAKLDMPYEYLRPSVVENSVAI
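Inhibition is scored from a chromogenic endpoint. After 15 min enzyme-compound contact, arachidonic acid (50 uM final) reacts 6 min with 40 nM 15hLO-1 at room temperature, then Fe-XO reagent is added for 30 min and absorbance ratio recorded.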
An asterisk follows results filed as active; u = inconclusive; x = no result shown; ! = a repeat was not active; [ ] = remark or other dose. Only some compounds are listed: those with a hit (about 3.2% of all), similar ones and a draw of the others. Unless noted, the call rests on the fitted dose curve; in most records, active means well fitted inhibition curve with a large enough effect; inconclusive means small, poorly fitted or top-dose-only effect; inactive means no such curve, though single readings can be large or run the other way. Potency means the concentration at half of the fitted maximal effect.

SMILES	CRE-bla Fsk	ERK AVP block	ALOX15B inhib	15-hLO inh
COc1cccc(C(=O)OCn2nnc3ccccc3c2=O)c1OC	-10%	x	x	-4%
O=C(Nc1cccc2cccnc12)[C@@H]1[C@@H](C(=O)O)[C@H]2CC[C@@H]1O2	-4%[7.6 µM]	-9%[11.5 µM]	-1%[11.4 µM]	13%[11.4 µM]
CCCCCCCCCCCCCCC1CO1 (configuration not stated)	-3%	0%	3%	-1%
COc1cc2c(cc1OC)-c1cc(NCc3ccccn3)nc(=O)n1CC2	13µM*	u	-13%	13µM*
CN(C)c1ccc(NC(=O)CCCc2ccccc2)cc1	u	20µM*	-13%	10µM*
C[C@@H](C(=O)N[C@@H](CO)Cc1ccccc1)[C@H]1C[C@]1(C)[C@H](NC(=O)OCc1ccccc1)c1ccccc1	-23%	5%	0%	x
CCCn1c(CCC(=O)O)ccc1-c1ccc(F)cc1	u	u	-13%	7.9µM*
COc1cccc(-c2nc(NCc3ccc(OC)cc3OC)c3ccccc3n2)c1	19%	-14%	-3%	u
CCCSc1ncnc2c1oc1ccccc12	u	14%	3%	-8%
Cc1c(CN(C)C)c2c(n1Cc1ccccc1)C(=O)c1ccc(Br)cc1-2	x	x	23%	x
Cc1csc2nc(CSc3nc4ccccc4o3)c(Br)n12	2.5µM*	-15%	10%	-18%
COc1cccc(-c2cncnc2NCc2ccccc2)c1	-1%	20µM*	29%	3%
CCOc1cc2c(C#N)c(N3CCOCC3)nc(N)c2c(N)n1	2.5µM*	16µM*	5%	-1%
CC(=O)OCC1OC(n2c(Br)nc3c(=O)[nH]c(N)nc32)C(OC(C)=O)C1OC(C)=O (configuration not stated)	x	3%	-7%	-1%
COc1ccc(-c2nc(C#N)c(NCCc3ccccc3)o2)cc1OC	u	16µM*	-7%	-14%
Cc1ccc(C2=C(Cl)C(=O)C(c3ccc(C)cc3)=C(Cl)C2=O)cc1	12%[7.6 µM]	10%[11.5 µM]	-21%[11.4 µM]	u
O=C(c1ccc(Cl)s1)N1CCN(c2ccccc2)CC1	13µM*	x	x	8%
O=C(CCCc1ccccc1)Nc1cccnc1	x	x	2%	x
CCNc1ncc2nc(-c3ccccc3)c(=O)n(CCC#N)c2n1	u	u	2%	-4%
CCC1(C)N=C(c2ccc3c(c2)OCO3)CC(c2ccccc2O)N1 (configuration not stated)	x	x	-1%	x
COc1ccc(NC(=O)c2ccc(-c3ccc(-c4noc(C)n4)cc3C)cc2)cc1N1CCN(C)CC1	-27%	13µM*!	41%	-13%[25.6 µM]
NCCC[C@@H](CC(=O)N[C@@H]1CCCC[C@H]1C(=O)N[C@H](CC(=O)N[C@@H](CCC(=O)O)CC(=O)O)Cc1c[nH]c2ccccc12)NC(=O)C[C@H](Cc1ccccc1)NC(=O)[C@@H]1CNCC[C@H]1N	-17%	x	x	x
COc1ccc(C(=O)N2CCC3(CC2)CCN(c2ccccc2)CC3)cc1	-14%	-6%	0%	-7%
O=[N+]([O-])c1ccccc1Nc1ccccc1	3%	16µM*	3%	-10%
CCCNC(=O)OC[C@@H]1O[C@H](CCO/N=C2\c3cc(OC)ccc3O[C@H](c3cccc(OC)c3)[C@H]2O)C=C[C@@H]1Oc1ccc(OC)cc1	x	9%[11.5 µM]	x	-7%[11.4 µM]
SMILES	CRE-bla Fsk	ERK AVP block	ALOX15B inhib	15-hLO inh
CN(C)c1ncc2nc(-c3ccccc3)c(=O)n(C[C@H]3CCCO3)c2n1	4µM*	-8%	-2%	u
CCCCOC(=O)C1=C(C)Nc2ncnn2C1c1ccc(OC)c(OC)c1OC (configuration not stated)	9%	5%	x	7%
Cc1cc(C2(c3cc(C)c(O)c(C(=O)O)c3)OS(=O)(=O)c3ccccc32)cc(C(=O)O)c1O	7%[7.6 µM]	14%[11.5 µM]	-6%[11.4 µM]	9%[11.4 µM]
Clc1ccccc1/C=C\c1ccnc2ccccc12	-3%[7.6 µM]	-27%[11.5 µM]	12%[11.4 µM]	u
CCN(CCCNC(=O)CC1Oc2ccc(C)cc2NC1=O)Cc1ccccc1 (configuration not stated)	-6%	44%	x	10µM*
COc1ccccc1CNc1ncnc2ccc(-c3ccccc3OC)cc12	u	20µM*	52%	-13%
O=c1[nH]c2cc3c(cc2cc1CN(Cc1cccs1)Cc1nnnn1Cc1ccco1)OCCO3	u	26%	-7%	10µM*
C[C@H](Br)C(=O)c1ccc2cc(Br)c3ccccc3c2c1	10%[7.6 µM]	-5%[11.5 µM]	-8%[11.4 µM]	0%[11.4 µM]
Clc1ccc2[nH]c3c(NCCCN4CCOCC4)ncnc3c2c1	x	x	3%	x
Clc1ccc2c(N3CCCC3)ccnc2c1	u	-24%	8%	20µM*
Cc1nn(C)c2nc(NNC(=O)Nc3cc(Cl)nc(Cl)c3)cc(C(C)C)c12	x	x	-8%[0.0915 µM]	x
CCc1nc(C)c(C#N)c2cc(OC)c(OC)cc12	u	25µM*	-3%	7%
CCn1c(=O)c2cc(C(=O)N3CCN(C(=O)c4ccco4)CC3)sc2c2ccccc21	4µM*	u	x	-6%
CCOc1ccc(C(=O)OCn2nnc3ccccc3c2=O)cc1OC	u	11%	2%	-3%
COc1ccc2c(c1)C(=O)N(c1ccccc1OC)C(=O)C2(C)C	3.2µM*	-3%	1%	u
CC(C)CO/N=C1/[C@H]2O[C@@H]2[C@@H](O)[C@H]2[C@H]1CCn1c(=O)n(Cc3cc4c(cc3Cl)OCO4)c(=O)n12	x	15%[11.5 µM]	x	4%[11.4 µM]
COc1ccc(-c2nc(-c3ccc(NC(=O)c4ccncc4)cc3)no2)cc1OC	u	10µM*	x	-2%
Cc1cccc(C)c1NC(=O)Nc1cccs1	-25%	-13%	-24%	25µM*
COc1ccc(Oc2ncc3nc(-c4cccs4)c(=O)n(C)c3n2)cc1	2.5µM*	18%	3%	-12%
COCCn1c(=O)cnc2cnc(N3CCN(C)CC3)nc21	-5%	-6%	9%	7%
CCSc1nc2ccccc2n1Cc1nc(N)nc(N(C)C)n1	u	u	11%	-5%
COc1ccccc1-c1ccc2ncnc(NCc3ccccc3)c2c1	-19%	16µM*	17%	10%
O=c1cc(-c2cccc(-c3ccc(C(F)(F)F)cc3)c2)c2cc3c(cc2o1)OCO3	x	x	-18%[0.0915 µM]	x
O=S(=O)(c1cccc(C(F)(F)F)c1)N1c2ccccc2-n2cccc2[C@H]1c1cccnc1	2%[7.6 µM]	u	15%[11.4 µM]	-1%[11.4 µM]
Cc1cc(=O)oc2cc(O[C@@H]3O[C@H](C(=O)O)[C@@H](O)[C@H](O)[C@H]3O)ccc12	x	u	4%	2%[25.6 µM]
SMILES	CRE-bla Fsk	ERK AVP block	ALOX15B inhib	15-hLO inh
Cc1nc2ccccc2c2oc(C(=O)NCCN3CCN(C)CC3)cc12	u	-26%	2%	3%
CN(C)CCCNc1cc(O)c2c(c1O)C(=O)c1ccccc1C2=O	26%[7.6 µM]	-28%[11.5 µM]	7%[11.4 µM]	3%[11.4 µM]
CC(C(=O)O)c1cccc(Oc2ccccc2)c1 (configuration not stated)	x	9%	-5%	3%
COc1cc(C(=O)Oc2c(CN3CCOCC3)cc(Cl)c3cccnc23)cc(OC)c1OC	7.9µM*	u	25%	40%
N#CC1=C2SCN(Cc3ccccc3)CN2C(=O)CC1c1cccs1 (configuration not stated)	10%	-28%	u	u
OCCN1CCN(Cc2cc(Cl)c3cccnc3c2O)CC1	x	x	36%	x
N=c1ccn2c(n1)O[C@@H]1[C@@H](O)[C@H](CO)O[C@H]12	3%	0%	2%	3%
COc1cc(C2SCCCCCCCCCCSC(c3ccc(O)c(OC)c3)SCCCCCCCCCCS2)ccc1O (configuration not stated)	5%[7.6 µM]	4%[11.5 µM]	-4%[11.4 µM]	-4%[11.4 µM]
C=C(C)[C@H]1CC=C(CO)CC1	x	x	17%[0.0915 µM]	x
CCOC(=O)c1sc(NC(=O)c2ccc3ncsc3c2)nc1C	13µM*	x	-2%	7%
C=CCn1c(SCc2cc(=O)n3ccsc3n2)nc2scc(C3CC3)c2c1=O	1.6µM*	u	-8%	-27%
CN(C)Cc1ccccc1-c1nccc(NCc2cccs2)n1	-6%	1%	19%	0%
